Assay results reported in PubChem BioAssay AID1446 (The Scripps Research Institute Molecular Screening Center, 2008).
Several values for one entry are separate records, joined by “and”; a condition that tells them apart may be missing. Equal entries are not always repeated. In all, about 220,000 compounds went through this assay and about 2,400 (1.1%) were called active. The sample holds actives, similar compounds and a random draw of the others, so the mix is not that of the screen.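 The calls were made as follows: active = inhibition above the campaign mean plus 3 SD over all tested compounds (cut at about 24% in these data); inactive = the rest.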

Assay: viability loss in Ba/F3 EpoR-JAK2V617F cells – cell-based, luminescence, JAK2V617F inhibitor project, primary screen (AID 1446);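 also: cytokine-independent growth of Ba/F3 cells driven by EpoR plus mutant JAK2; 0% = DMSO-treated cells and 100% = JAK inhibitor I control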
Settings: ATP luminescence, at 5.6 µM, hits give high values
For `COc1ccc(NC(=O)Nc2ccc3nc(C)c(C)nc3c2)cc1`, the inhibition was -2.47% (inactive).
For `COc1ccc(-c2csc(Nc3ccc(O)cc3)n2)cc1`, the inhibition was 65.8% (active).
With `CSCC(NS(=O)(=O)c1ccc(C)cc1)C(=O)O` (stereo not given) the inhibition was -0.95% (inactive).
With `COc1ccc(-c2csc(Cc3nc(O)cs3)n2)cc1` the inhibition was -2.27% (inactive).
In the case of `COc1ccc(N2CCN(C(=O)CCSCc3ccccc3F)CC2)cc1`, the inhibition was -2.23% (inactive).
In the case of `CN(Cc1ccccc1)Cc1ccccc1F`, the inhibition was 3.28% (inactive).
In the case of `CSc1sc(C(=O)NC(=O)NCc2cccnc2)c(C)c1-c1ccon1`, the inhibition was -1.98% (inactive).
For `N#C/C=C\Oc1ccc(Cl)cc1N`, the inhibition was 28% (active).
For `CCOC(=O)C1(S(=O)(=O)c2ccccc2)CCN(Cc2ccccc2)CC1`, the inhibition was 0.13% (inactive).
For `Cc1ccccc1NC(=O)CN1C(=O)N/C(=C\c2cccn2-c2cccc(C(=O)O)c2)C1=O`, the inhibition was 0.8% (inactive).
For `C/C(=N\NC(=O)C(N)=O)c1ccc2c(c1)OCCO2`, the inhibition was 1.44% (inactive).
With `O=C(NCC1CCCO1)c1ccccc1-c1nc(-c2ccccc2Cl)no1` (stereo not given) the inhibition was 4.19% (inactive).
In the case of `CCn1c2ccccc2c2cc(CC(N)=O)ccc21`, the inhibition was 2.78% (inactive).
In the case of `CCOC(=O)c1ccccc1NS(=O)(=O)c1ccc(OC)cc1`, the inhibition was -0.82% (inactive).
For `CCCCCCCCn1c2c(c(=N)c3c1CCC3)CCCC2`, the inhibition was 101% (active).
For `COc1ccccc1NC1=NC(c2ccc(Cl)cc2)N=C(N)N1` (stereo not given), the inhibition was 84.9% (active).
With `COc1ccc(-c2cc(C(=O)NCc3ccco3)no2)cc1OC` the inhibition was -1.88% (inactive).
In the case of `CCN(CC)C(=O)Oc1ccc(Br)cc1C(=O)Nc1ccc(F)c(Cl)c1`, the inhibition was -0.45% (inactive).
For `CCN1/C(=C/c2ccc3ccc(C)cc3[n+]2CC)Sc2ccccc21`, the inhibition was 100% (active).
For `C=CC[n+]1c(-c2ccc(C)cc2)csc1NNC(=O)Nc1ccccc1`, the inhibition was 37.6% (active).
With `CCOC(=O)NC(=O)/C(C#N)=C\c1ccccc1` the inhibition was 1.65% (inactive).
In the case of `O=c1oc2ccccc2cc1-c1cn(-c2ccccc2)c(=S)[nH]1`, the inhibition was 35.7% (active).
For `COc1ccc(C(=O)Nc2ccc(N3CCC(C)CC3)cc2)cc1Br`, the inhibition was 1.71% (inactive).
For `CC(C)NC(=S)N1CCN(S(C)(=O)=O)CC1`, the inhibition was -5.62% (inactive).
With `O=C(NNc1ccccn1)c1ccc(Cl)nc1` the inhibition was -0.88% (inactive).
For `CCN(C(=O)COC(=O)c1cc(NS(=O)(=O)c2ccc(Cl)c([N+](=O)[O-])c2)ccc1O)C1CCCCC1`, the inhibition was -2.87% (inactive).
For `CCCCCCn1c(CN2CCCCC2)nc2c1c(=O)n(C)c(=O)n2C`, the inhibition was -2.26% (inactive).
In the case of `COC(=O)COc1cccc2c(=O)n(CC(=O)NCc3ccccc3)ccc12`, the inhibition was 58.8% (active).
For `Oc1ccc2ccccc2c1N=Nc1nccs1`, the inhibition was 98.2% (active).
With `COc1ccccc1N1CCN(CCCCOc2ccc(F)cc2)CC1` the inhibition was -1.67% (inactive).
With `O=C(c1cn(-c2ccccc2)nc1-c1cc2ccccc2oc1=O)N1CCOCC1` the inhibition was -0.6% (inactive).
For `Cc1ccc(C2=NN(C)c3nc4ccccc4n3C2)cc1`, the inhibition was 56.8% (active).
In the case of `O=C(N/N=C/c1coc2ccccc2c1=O)c1cc2ccccc2o1`, the inhibition was 2.09% (inactive).
In the case of `CCOC(=O)c1ccc(NC(=O)Cn2cnc3cc(C)c(C)cc32)cc1`, the inhibition was 47.2% (active).
In the case of `CCCc1nc2ccccc2c(=O)n1NC(=O)c1c(O)c2ccccc2[nH]c1=O`, the inhibition was 6.3% (inactive).
With `COc1cc(OC)c(C(=O)NC2CCCCCC2)cc1OC` the inhibition was 99.6% (active).
For `CC(NC(=O)Nc1ccccc1)C(c1cccs1)N1CCN(c2ccccc2)CC1` (stereo not given), the inhibition was -1.45% (inactive).
For `Cc1ccc(NC(=O)C(=O)NCc2ccco2)c(C)c1`, the inhibition was -1.41% (inactive).
For `Cc1ccc(/C=N/NC(=O)COc2ccccc2-c2ccccc2)cc1`, the inhibition was 86.5% (active).
In the case of `N/C(=N\OC(=O)Nc1ccccc1)c1ccno1`, the inhibition was 4.88% (inactive).
For `Cc1ccc2nc(C)c3c(c2c1)N(c1ccccc1)CC3`, the inhibition was 19.9% (inactive).
With `CC1CCCN(S(=O)(=O)c2ccc(C(=O)Nc3nnc(-c4ccncc4)o3)cc2)C1` (stereo not given) the inhibition was -1.33% (inactive).
With `CC1=NNC(=O)C1CCC(=O)N/N=C(\C)c1ccc(Cl)cc1` (stereo not given) the inhibition was -7.29% (inactive).
In the case of `COc1ccccc1N=Cc1c(O)c2ccccc2oc1=O`, the inhibition was 5.52% (inactive).
With `Cn1cc(C(=O)NCc2ccccc2F)cn1` the inhibition was -6.67% (inactive).
For `O=C(c1ccc(=O)oc1)N1CCC(C(O)(c2ccccc2)c2ccccc2)CC1`, the inhibition was 2.85% (inactive).
For `O=C(Nc1ccc2c(c1)OCCO2)c1cnccn1`, the inhibition was 0.76% (inactive).
With `CC(=O)N1CCN(S(=O)(=O)c2ccc(C)c([N+](=O)[O-])c2)C1C(C)C` (stereo not given) the inhibition was -3.14% (inactive).
In the case of `CN(C)c1ccc(/C=N/N(Cc2ccccc2)c2ccccc2)cc1`, the inhibition was 3.41% (inactive).
For `Cc1ccc(-c2cc(=O)c3ccc(Cl)cc3[nH]2)cc1`, the inhibition was -3.39% (inactive).
With `COc1ccc(C(=O)C[n+]2ccc(C)cc2)cc1` the inhibition was -3% (inactive).
With `Cc1noc(C)c1C(=O)OCC(=O)/C=C1\N(C)c2ccccc2C1(C)C` the inhibition was 1.84% (inactive).
In the case of `CCC1CCCCN1CCCNC(=O)C1CCC(Cn2c(=O)[nH]c3ccccc3c2=O)CC1` (stereo not given), the inhibition was 2.93% (inactive).
With `S=c1[nH]c2ccccc2c2ccccc12` the inhibition was -1.73% (inactive).
With `CSCC(=O)N1CCCC(C(=O)c2cc(F)ccc2F)C1` (stereo not given) the inhibition was 67.6% (active).
For `COc1ccc(NS(=O)(=O)c2ccc(NC(=O)c3ccc(N(C)S(C)(=O)=O)cc3)cc2)cc1`, the inhibition was 22.6% (inactive).
In the case of `CCN(CC)c1ccc(/C=N/NC(=O)c2cnccn2)c(O)c1`, the inhibition was 56.2% (active).
For `CCOc1ccc(S(=O)(=O)Nc2ccc(S(=O)(=O)Nc3cc(OC)ccc3OC)cc2)cc1`, the inhibition was 3.6% (inactive).
In the case of `O=C(Nc1ccccc1)Nc1ccc(C(F)(F)F)cn1`, the inhibition was 2.61% (inactive).
In the case of `COc1ccc2nc(SCc3ccccc3)nc(C)c2c1`, the inhibition was 2.96% (inactive).
In the case of `CCCOC(=O)c1[nH]c2c(c1C)C(=O)CC(c1cc(OC)c(OC)c(OC)c1)C2` (stereo not given), the inhibition was 17.1% (inactive).
With `C/C(=N\NC(=O)OC(C)(C)C)c1ccc[nH]1` the inhibition was 1.03% (inactive).
For `Cn1c(N)c(C(=O)COC(=O)/C=C/c2ccc(OC(F)F)cc2)c(=O)n(C)c1=O`, the inhibition was 2.97% (inactive).
For `COc1cc2c(cc1O)[C@H](Cc1ccc(Oc3cc(C[C@@H]4NCCc5cc(OC)c(O)cc54)ccc3O)cc1)NCC2`, the inhibition was 1.92% (inactive).
For `O=C(NNC(=O)c1csc(-c2cccnc2)n1)Nc1ccc(Cl)cc1`, the inhibition was -0.26% (inactive).
In the case of `CC(=O)c1ccc(N2CCN(S(=O)(=O)c3c(C)[nH]c(=O)[nH]c3=O)CC2)cc1`, the inhibition was 2% (inactive).
For `CCOC(=O)C1=C(N)N2C(=O)C(C)SC2=C(C(=O)OCC)C1c1cc(OC)c(OC)c(OC)c1` (stereo not given), the inhibition was 80.7% (active).
In the case of `CCOC(=O)c1c(-c2ccc(C)cc2)csc1/N=C(\C)C1=C(O)c2ccccc2C1=O`, the inhibition was -3.38% (inactive).
With `Cc1ccc(CN(C)CC(=O)Nc2cccc([N+](=O)[O-])c2)o1` the inhibition was -2.99% (inactive).
For `Cc1cc(N2CCN(Cc3ccc4c(c3)OCO4)CC2)n2ncnc2n1`, the inhibition was 4.15% (inactive).
In the case of `COc1ccc(NC(=S)Nc2ccccc2Cl)cn1`, the inhibition was 4% (inactive).
In the case of `CCN1/C(=C/C(=S)Nc2ccccc2)Sc2ccccc21`, the inhibition was -4.02% (inactive).
In the case of `CCC1(C(=O)c2ccccc2)C(c2cccc([N+](=O)[O-])c2)C1(C(=O)OC)C(=O)OC` (stereo not given), the inhibition was -2.96% (inactive).
With `O=C(Cn1nc(CNc2ccc(Cl)cc2)[n+]2c1CCCCC2)c1ccc(Cl)cc1` the inhibition was 1.65% (inactive).
In the case of `O=C(CCCn1c(=O)c2sccc2n(CC(=O)NCC2CCCO2)c1=O)NCc1ccco1` (stereo not given), the inhibition was -0.32% (inactive).
With `CC(=O)NC(Cc1ccc(F)c(F)c1)C(=O)NC1CCN(c2nnnn2-c2ccccc2)CC1` (stereo not given) the inhibition was 1.68% (inactive).
For `CC(C)(C)NC(=O)c1ccc(Cn2cc(C(F)(F)F)ccc2=O)cc1`, the inhibition was 0.95% (inactive).
With `COc1ccc(F)cc1S(=O)(=O)Nc1ccc2c(c1)OCO2` the inhibition was 0.08% (inactive).
With `CCCOc1ccccc1C1CC(=O)Nc2cc3c(cc21)OCO3` (stereo not given) the inhibition was 74.4% (active).
With `C/C(=N\NC(=O)COc1c(C)cccc1C)c1cccs1` the inhibition was 1.35% (inactive).
With `Cn1c(SCC(=O)Nc2ccc(Cl)cc2)nc(O)cc1=O` the inhibition was -1.33% (inactive).
In the case of `Cc1nccn1CC(=O)N/N=C/c1ccc(O)c(O)c1`, the inhibition was -3.5% (inactive).
With `CC(C)C(=O)Nc1oc(-c2ccccc2)cc1C#N` the inhibition was 0.17% (inactive).
In the case of `CCOC(=O)N1CCN(C(=O)C2CCN(Cc3ccc(OC)cc3OC)CC2)CC1`, the inhibition was -0.59% (inactive).
With `O=C(Cc1ccccc1)Nc1c(Cl)ccc2nsnc12` the inhibition was -3.82% (inactive).
With `COc1ccc([N+](=O)[O-])cc1NC(=O)COC(=O)/C=C/c1ccco1` the inhibition was -0.59% (inactive).
With `Cc1ccc(N(C(=O)Cc2cccs2)C2C=CS(=O)(=O)C2)cc1Cl` (stereo not given) the inhibition was 3.93% (inactive).
In the case of `Cc1coc(C)c1C(=O)CC1(O)C(=O)N(C)c2ccc(Cl)cc21` (stereo not given), the inhibition was 2.68% (inactive).
With `Cc1[nH]n(C)c(=O)c1N=Nc1ccc(S(C)(=O)=O)cc1` the inhibition was 1.06% (inactive).
For `CCCc1nc2ccccc2c(=O)n1/N=C/c1ccc(O)c(O)c1`, the inhibition was 26.5% (active).
With `COc1ccccc1C1C2=C(COC2=O)Nc2cc3c(cc21)OCO3` (stereo not given) the inhibition was 85.5% (active).
With `Cc1ccc2sc(NNC(=O)c3ccc4c(c3)OCCO4)nc2c1C` the inhibition was -3.73% (inactive).
In the case of `CC(=O)Nc1nc2ccccc2n1Cc1ccc(C)cc1`, the inhibition was -2.63% (inactive).
With `COc1ccc(Nc2cc(=O)n(-c3ccccc3)c3c2c(=O)n(C)c(=O)n3C)cc1` the inhibition was 0.16% (inactive).
For `Cc1ccc(OCC(=O)Nc2ccc(S(=O)(=O)Nc3ccccn3)cc2)cc1`, the inhibition was -2.67% (inactive).
For `Cc1ccc(C(=O)C[n+]2cc(-c3ccccc3)n3c2CCCCC3)cc1`, the inhibition was 69.4% (active) and 87.4% (active).
In the case of `COc1ccc(-n2nnnc2-c2nc3ccccc3s2)cc1`, the inhibition was -2.25% (inactive).
For `Cc1nn(-c2ccccc2)c(C)c1NC(=O)CCl`, the inhibition was 3.19% (inactive).
In the case of `Cc1nnsc1C(=O)NCc1c(F)cccc1Cl`, the inhibition was 1.93% (inactive).
In the case of `CCn1c(CSCc2c(Cl)cccc2Cl)n[nH]c1=S`, the inhibition was -2.13% (inactive).
With `COCCOC(=O)C1=C(C)NC(=O)CC1c1cc2c(cc1Br)OCO2` (stereo not given) the inhibition was 1.76% (inactive).
For `COc1ccc(CN(C)Cc2nc3cc(OC)c(OC)cc3c(=O)[nH]2)c(OC)c1`, the inhibition was 1.74% (inactive).
For `O=C1N/C(=C/c2cccn2-c2ccccc2)C(=O)N1c1cccc(Cl)c1`, the inhibition was 51.8% (active).
With `Nc1ncc(-c2cc3ccccc3oc2=O)s1` the inhibition was 6.85% (inactive).
In the case of `COC(=O)Cc1ccc(N(Cc2ccccc2F)S(=O)(=O)c2ccc(Br)cc2)cc1`, the inhibition was -1.26% (inactive).
In the case of `COc1ccc(C(=O)NC(Cc2ccc(OC(=O)c3ccc(OC)cc3)cc2)C(=O)O)cc1` (stereo not given), the inhibition was -2.6% (inactive).
For `C[C@@H]1C[C@@H]2O[C@H]2/C=C\C=C\C(=O)Cc2c(Cl)c(O)cc(O)c2C(=O)O1`, the inhibition was 96.8% (active).
In the case of `CSc1nc(N(C)NC(=O)c2cccc(C)c2)c2ccccc2n1`, the inhibition was 93.6% (active).
With `O=C(Nc1ccccc1-c1ccccc1)c1cccs1` the inhibition was 6.54% (inactive).
In the case of `CCOC(=O)C1CCN(C(=O)/C=C/c2cc(OC)c(OC)c(OC)c2)CC1`, the inhibition was -2.65% (inactive).
